Shown are actives, neighbours in structure and some others; about 4.2% of the full set was active somewhere.
NALP1 yeast inh: NALP1 inhibition; AID 2071; inhibition, % at 10 µM; S. cerevisiae NALP1/ASC/caspase-1 growth, X-gal OD620, 72 h; actives 0.61% (n = 280,000); in the data active = inhibition mostly above about 24%, no sharp cut-off; inactive = mostly below about 32%
TIM10 inh: inhibits growth of TIM10 yeast strain | AID 463195 | S. cerevisiae TIM10 strain growth, BacTiter-Glo luminescence, 24 h | inhibition, % at 10 µM | actives 1.4% (n = 330,000);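 active = inhibition of 40% or more at the single tested concentration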;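 note: wild-type TIM10 isogenic control strain grown at permissive 25 °C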
tim23-1 inh: inhibits growth of tim23-1 mutant yeast; actives 1.3% (n = 330,000); AID 463212; S. cerevisiae tim23-1 growth, BacTiter-Glo luminescence, 24 h; inhibition, % at 20 µM;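 active = growth inhibition of the mutant yeast at or above 50%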;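 note: temperature-sensitive mutant grown at 25 °C; plate controls were DMSO-treated mutant yeast for no effect and medium wells lacking yeast for full effect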
tim10-1 inh: inhibits growth of tim10-1 mutant yeast; S. cerevisiae tim10-1 ts strain growth, BacTiter-Glo, 24 h; inhibition, % at 20 µM; actives 2.2% (n = 330,000); AID 463190;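 active = inhibition of at least 40%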;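 note: mutant grown at 25 °C; 0% = DMSO wells with yeast and 100% = wells holding no yeast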
V-ATPase pHluor: yeast V-ATPase proton transport regulation by pHLuorin | S. cerevisiae, pHLuorin cytosolic pH fluorescence | actives 0.37% (n = 350,000) | AID 504577 | response, % at 10 µM; in the data active = response mostly above about 7.3%, no sharp cut-off; inactive = mostly below about 5.4%; note: actives read high
NLRP3 yeast inh: NALP3 inhibition in yeast; actives 0.39% (n = 330,000); Yeast reconstituted NLRP3/ASC/caspase-1, beta-gal luminescence, 24 h; inhibition, % at 10 µM; AID 2825;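 active = inhibition of 50% or more; inactive = inhibition below 50%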;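 note: plate controls were induced DMSO wells for no effect and uninduced yeast grown without galactose for full effect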
tim10-1 conf: confirmation of tim10-1 mutant yeast growth inhibitors. shares compounds with tim10-1 inh. S. cerevisiae tim10-1 ts strain growth, BacTiter-Glo, 24 h. inhibition, % at 20 µM. actives 56% (n = 7,400);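 active = inhibition of yeast growth at or above a set limit in either of two repeat tests at 20 µM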;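 note: tim10-1 mutant grown at permissive 25 °C to find synthetic lethal compounds; 0% = DMSO yeast wells and 100% = medium wells without yeast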
The depositor's hits bear a star; / = not tested or not shown.

SMILES | NALP1 yeast inh | TIM10 inh | tim23-1 inh | tim10-1 inh | V-ATPase pHluor | NLRP3 yeast inh | tim10-1 conf
O=[N+]([O-])c1cc(/C=N/O)ccc1SCc1ccccc1Cl | 1 | 35 | 16 | 47* | 4 | 14 | 22
COCC(C)N=Cc1c(O)[nH]c2ccccc12 (stereo unspecified) | 4 | 11 | 6 | 18 | 2 | 22 | /
COc1ccc(NC(C#N)c2ccccc2OCc2ccccc2)cc1 (stereo unspecified) | 34 | 34 | 48 | 14 | -1 | 38 | /
CCOC(=O)c1ccc(NC(=O)CC2OCCN(CC)C2=O)cc1 (stereo unspecified) | 2 | 34 | 35 | 50* | 3 | 21 | 62*
Fc1ccc(NC(=S)Nc2nccs2)cc1 | 0 | 3 | 34 | 14 | -3 | 43 | /
Cc1nn(Cc2ccc(Cl)cc2)c(C)c1NC(=O)c1c(-c2ccccc2)noc1C | -56 | 28 | 30 | 43* | -3 | 4 | 44*
Cc1c(C(=O)NCc2cccnc2)sc2nc(-c3ccc(F)cc3)cn12 | / | -8 | 11 | -1 | 2 | -2 | /
CCc1nn(CCCC(=O)N(C)Cc2ccccc2)c(=O)c2cc3occc3n12 | 4 | -18 | 16 | 23 | -2 | 13 | /
Nc1ncc(Br)cc1S(=O)(=O)NC1CCCCC1 | 2 | 8 | 26 | 13 | 0 | 0 | /
CCc1ccc(C2CC(c3ccc(Cl)cc3)=NNC2=O)cc1 (stereo unspecified) | 4 | 9 | 32 | 31 | 1 | 19 | /
O=C(NC(=S)NCCc1ccc(Cl)cc1)c1ccco1 | 18 | 35 | 30 | 48* | 0 | 30 | 24
Cc1cc(C(=O)CSc2nnc(-c3ccc(Cl)cc3)n2CC2CCCO2)c(C)n1C (stereo unspecified) | 2 | 14 | 33 | 50* | 0 | -25 | 35*
CCCCCOc1ccc(NC(=O)C2OC3OC(C)(C)OC3C3OC(C)(C)OC23)cc1 (stereo unspecified) | 3 | -5 | -10 | 19 | 0 | 16 | /
COc1cccc2sc(Nc3nc(-c4ccccn4)cs3)nc12 | -12 | 13 | 50 | 52* | 4 | 13 | 34*
O=C1C(Cl)=C(N2CCN(Cc3ccccc3)CC2)C(=O)N1Cc1ccccc1 | 2 | 28 | 26 | 44* | 0 | 16 | 14
CCOC(=O)c1ccc(NC(=O)c2nc[nH]c2C(=O)N(C)Cc2ccccc2)cc1 | / | 10 | 33 | 42* | 1 | 11 | 28
CCOc1cc(S(=O)(=O)Nc2ccc(CC)cc2)ccc1Cl | -2 | 33 | 46 | 59* | 1 | 21 | 25
O=S(=O)(NCCCSc1ccccc1)c1ccccc1F | 21 | 5 | 48 | 42* | -1 | 41 | 18
Cc1ccc(F)cc1NC(=O)CSc1ncccn1 | 2 | 4 | 2 | -3 | 1 | 14 | /
CC(C)N(Cc1nc(-c2ccc(Cl)cc2)no1)C(=O)CCCN1C(=O)c2ccccc2C1=O | -27 | 20 | 23 | 28 | -11 | 13 | /
C/C(=N\OCC(=O)Nc1nc2ccccc2s1)c1ccccc1 | 28 | 21 | 39 | 19 | 4 | -9 | /
COC(=O)c1c(NC(=O)CN2CCC3(O)CCCCC3C2c2ccccc2OC)sc(C)c1C (stereo unspecified) | -1 | 34 | 31 | 40* | -2 | -17 | 28
O=C(CNC(=O)c1ccco1)OCC(=O)c1ccc(Cl)cc1 | -9 | 2 | 2 | 7 | 0 | 3 | /
COc1cc(C(=O)NC(=S)Nc2ccc(Cl)cn2)cc(OC)c1OC | 1 | 12 | -5 | 42* | 0 | 25 | 17
CC(=O)Nc1ccc(Nc2nc(-c3ccccc3)nc3ccccc23)cc1 | 7 | 35 | 23 | 48* | -1 | 15 | 34*
Cc1nc(N)sc1-c1csc(Nc2ccc(S(N)(=O)=O)cc2)n1 | 5 | -3 | -2 | -32 | -6 | 16 | /
C=CCc1ccc(O)c(-c2ccc(O)c(CC=C)c2)c1 | 2 | 34 | 47 | 45* | 0 | -6 | 48*

Bioassay records deposited in PubChem by several laboratories.
